# Screening results (PubChem BioAssay)
# Sampled rows, rich in hits. Any-hit rate of the full collection: about 6.8%.
# Spn DPM-DC inh = inhibitors of Streptococcus pneumoniae diphosphomevalonate decarboxylase; purified DPM-DC, PK/LDH coupled NADH fluorescence; calls only at 10 µM; 65,000 compounds, 0.49% hits;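 active = the 320 compounds with the highest percent inhibition in the single-dose primary screen, excluding strongly autofluorescent ones, cut at about 32% in these data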;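 note: kinetic rate of NADH fluorescence loss reporting ADP formed by the decarboxylase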
# Abs 340nm = absorbance at 340 nm. 65,000 tested, under 10 active. fold change at 10 µM. compound absorbance at 340 nm, fold over control;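 active = at 10 µM dose, initial 340 nm absorbance at least 2 fold that of control wells; inactive = change under 2 fold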;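 note: initial absorbance extrapolated from kinetic A340 decline of NADH oxidation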
# Spn PMK inh = blocks S. pneumoniae phosphomevalonate kinase; inhibition, % at 10 µM; purified PMK, PK/LDH-coupled NADH absorbance 340 nm; AID 539; 65,000 compounds, 0.49% hits;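 active = top-ranked compounds by inhibition in the single 10 µM screen, taking a fixed number of the strongest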;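 note: 0% = full reaction with DMSO carrier and 100% = background rate without enzyme reaction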
# NADH enzymes = inhibitors of enzymes used to reach an NAD/NADH endpoint | IC50, µM (top dose mostly 10 µM), without a hit: top-dose inhibition | 65,000 compounds, 0.02% hits | coupled PK/LDH NADH assays, four targets;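 active = single-dose screening hits from any of four coupled enzyme assays that gave an IC50 when retested across doses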;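 note: the DPM-DC format reads NADH fluorescence rather than 340 nm absorbance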
# MK inhibit = S. pneumoniae mevalonate kinase inhibition; inhibition, % at 10 µM; purified MK, PK/LDH-coupled NADH absorbance 340 nm; 65,000 compounds, 0.48% hits;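 active = ranked among the strongest by inhibition in the single 10 µM screen, a fixed top-ranked set picked for dose follow-up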
# Fluor 339 460 = intrinsic fluorescence of library compounds, ex339/em460 – biochemical, MLSMR library, data from DPM-DC assay, artefact control, profiling panel; compound autofluorescence, ex339/em460 nm, NADH buffer; active compounds read high; 1 = no-compound wells, NADH background; fluorescence fold increase at 10 µM; 65,000 compounds, 5.5% hits; AID 709;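 active = at 10 µM, mean starting fluorescence two-fold or more over control wells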;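 note: signal is the first read of a kinetic run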
# The depositor's hits bear a star; i = inactive; / = not tested or not shown; + = active, no number.
SMILES,Spn DPM-DC inh,Abs 340nm,Spn PMK inh,NADH enzymes,MK inhibit,Fluor 339 460
COC(=O)c1ccc2ccn(CC(=O)NC(C)C)c2c1,/,1.1,0,4%,8,2.1*
COCCCn1c(=NC(=O)c2ccc3c(c2)OCO3)c(C#N)cc2c(=O)n3cccc(C)c3nc21,i,1.1,8,4%,4,1.3
CCN1CCN(C(=O)c2ccc3c(c2)N(Cc2ccc(F)cc2)C(=O)c2ccccc2S3=O)CC1 (stereo not given),i,1,0,3%,10,1.1
CN(C)c1oc(-c2ccc(OCc3ccccc3)cc2)nc1C#N,/,1.1,14,12%,10,3.9*
COc1cccc2c3c(c(C)nc12)CC(C)O3 (stereo not given),/,1,3,5%,6,3.7*
CCC(CC)C(=O)Nc1c2cnn(-c3ccccc3)c2nc(=O)n1-c1ccccc1,i,1,3,8%,4,2.2*
Cc1ccccc1-c1nnc(-c2ccccc2)o1,i,1,8,10%,5,1.1
Cc1ccc2cc3c(NC(=O)CC(C)C)nn(C)c3nc2c1,i,1,0,6%,15,2
O=C(NCc1cccnc1)C1c2ccccc2C(=O)N1Cc1ccco1 (stereo not given),i,1,3,2%,0,1.1
COc1ccc(CCNC(=O)CC2Nc3ccccc3NC2=O)cc1 (stereo not given),i,0.99,14,8%,5,2.1*
CN(c1ccc(F)cc1)S(=O)(=O)c1ccc2[nH]cc(C(=O)O)c(=O)c2c1,i,1,9,3%,0,1.3
COc1ccc2oc(=O)c(-c3nc(C)cs3)cc2c1,/,1,0,7%,13,2.2*
CCOC(=O)c1cc2c(=O)n3ccccc3nc2n(CC(C)C)c1=NC(=O)c1ccco1,/,1,0,3%,9,2.5*
N#Cc1nc(-c2ccc(F)cc2)oc1NCc1ccccc1,/,1.1,1,1%,0,2.2*
CC1=C(C(=O)OCC2CCCO2)C(c2ccncc2)C2=C(CC(C)(C)CC2=O)N1 (stereo not given),/,1.1,0,1%,2,2.1*
Cc1nc(SC2C=CS(=O)(=O)C2)n[nH]1 (stereo not given),i,0.96,11*,4%,0,1
CN(C)c1ccc(-c2nc3ccccc3n2C)cc1,/,1.1,25*,13%,0,3.6*
Nc1nnc(CCS(=O)(=O)c2cc(Cl)ccc2Cl)s1,i,1,0,18%,53*,1.1
O=C(O)c1cc(NCc2c(F)cccc2Cl)ccc1N1CCOCC1,i,1,4,6%,5,1.9
O=C(NC(Cc1ccccc1)C(=O)OCC(=O)N1CCc2ccccc21)c1ccco1 (stereo not given),i,1,3,1%,0,1.1
O=C(Nc1ccc(-c2nc3ccccc3o2)cc1)C1CCCO1 (stereo not given),i,1.1,0,6%,7,2.1*
Cc1onc(-c2ccccc2Cl)c1C(=O)N1CCN=C1SCc1cccnc1,i,1,16,8%,7,1
O=c1c(-c2ccccc2)coc2c(CN3CCCC3)c(O)ccc12,/,1.1,11,10%,8,3.9*
CCOC(=O)C1C(=O)N(C(=O)c2cncc(Br)c2)CC1c1ccccc1 (stereo not given),i,1,8,6%,7,1
Cc1cc(=O)oc2c(CN(C)Cc3ccccc3)c(O)ccc12,/,1.2,2,6%,10,3.6*
SMILES,Spn DPM-DC inh,Abs 340nm,Spn PMK inh,NADH enzymes,MK inhibit,Fluor 339 460
Cc1sc2ncnc(Sc3nnnn3-c3ccccc3)c2c1C,i,1,8,12%,8,3.4*
CC1(C)CC(=O)C2=C(C1)N(CCN1CCOCC1)C1=C(C(=O)CC(C)(C)C1)C2c1ccc(Cl)cc1,/,0.99,2,2%,2,5*
Cc1ccc(S(=O)(=O)c2c(N)n(Cc3ccco3)c3nc4ccccc4nc23)cc1,/,1.1,0,6%,12,2.2*
COCCn1c(N)c(C(=O)OCc2ccccc2)c2nc3ccccc3nc21,/,1.1,8,4%,0,3.8*
COCCCn1c(-c2ccccc2)nc2ccccc2c1=O,i,1,0,1%,2,1.1
COc1ccc(CN(C)CCc2ccccn2)cc1OC,i,1,18,9%,8,1
N=c1c(C(=O)NCc2ccco2)cc2c(=O)n3ccccc3nc2n1Cc1ccc(Cl)cc1,i,1.1,5,7%,6,2.5*
CCc1nn(C(C)C(=O)NCCc2ccc(OC)c(OC)c2)c(=O)c2cc3occc3n12 (stereo not given),i,1,26*,11%,7,1
COCC(=O)N(C)C1(c2nnnn2CCOC(=O)Nc2cccc3ccccc23)CCCC1,i,1,5,9%,10,1.6
O=C(c1ccc(CSCc2ccccc2F)o1)N1CCN(c2ccc(N3CCOCC3)nn2)CC1,/,0.98,10,4%,2,2.4*
O=S(=O)(c1ccc2c(c1)C(=NO)c1cc(S(=O)(=O)N3CCCCC3)ccc1-2)N1CCCCC1,i,1,8,6%,9,2*
CC(C)CCn1cnc2c(c1=O)c1nc3ccccc3nc1n2Cc1ccc2c(c1)OCO2,/,1.1,2,2%,2,3.6*
COc1cc2c(cc1OC)-c1cc(NC3CCCCC3)nc(=O)n1CC2,i,1.1,7,7%,13,1.7
O=C(Nc1ccc(O)cc1)c1ccc(C(=O)c2ccccc2)o1,i,1.1,3,4%,6,1
Cn1nc(-c2ccc(Cl)cc2)c2cc(C(=O)NCCCN3CCOCC3)sc21,/,1.1,10,8%,6,2.1*
CCCn1c(=NC(C)=O)c(C#N)cc2c(=O)n3cccc(C)c3nc21,/,1,8,2%,0,2.9*
O=C(c1cccn2c(=O)c3ccc(Cl)cc3nc12)N1CCN(Cc2ccc3c(c2)OCO3)CC1,/,1.1,22,15%,7,4.9*
COCCn1c(CN2CCN(c3ccccc3F)CC2)nc2c1c(=O)n(C)c(=O)n2C,i,0.99,13,3%,6,1
CC1CC(C)CN(CCCNC(=O)Cn2ncc3c(=O)oc4ccccc4c32)C1 (stereo not given),+,0.99,7,18%,10,0.57
CCCc1nc2oc3c(NCC4CCCO4)ncnc3c2c2c1COC(C)(C)C2 (stereo not given),i,1,3,11%,7,3.2*
COc1cccc(OC)c1-c1nn2c(-c3ccccc3Cl)nnc2s1,i,1,1,1%,3,1.2
O=C(CSc1ncc(-c2ccc(F)cc2)[nH]1)N1CCCCC1,i,1.1,9,4%,9,1
Cc1ccc2[nH]c3c(=O)n(CCN4CCNCC4)cnc3c2c1,i,1,11,12%,8,3.1*
O=S(=O)(Nc1nc(CN2CCOCC2)nc2sc3c(c12)CCCC3)c1cc(F)ccc1F,i,1,16,6%,1,1.3
